Test results taken from PubChem BioAssay (EPA / NIEHS).
Active and inactive are the calls of the source. The calls were made as follows: active = hit-call score of the fitted dose curve at least 0.9, where 1 is the maximum; inactive = score below 0.9.

Experiments:
Conditions in all cases: mRNA level, 48 h; actives raise or lower the signal
[1] = read-out: Cytochrome P450 (CYP2B6), CYP2B6 (gene 1555); test: LTEA_HepaRG_CYP2B6: Life Technologies and Expression Analysis (LTEA) Assay for Cytochrome P450 (CYP2B6) using HepaRG (AID 2283481)
In short: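 Differentiated human HepaRG cells in serum-free induction medium, dosed in duplicate for 48 h over 8 half-log concentrations topping at 100 uM (0.5% DMSO). CYP2B6 mRNA measured by TaqMan qRT-PCR, normalized to ACTB, GAPDH, POLR2A; bidirectional fit versus DMSO.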

[2] = read-out: Cytochrome P450 2C19 (Homo sapiens) (UniProt P33261); test: LTEA_HepaRG_CYP2C19: Life Technologies and Expression Analysis (LTEA) Assay for CYP2C19 using HepaRG (AID 2283482)
In short: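 Differentiated HepaRG cells in serum-free induction medium exposed 48 h in duplicate, 8 concentrations from 100 uM by half-log steps in 0.5% DMSO. CYP2C19 mRNA measured by TaqMan qRT-PCR, normalized to ACTB, GAPDH, POLR2A. Bidirectional fit versus DMSO.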

CYP2C8 (gene 1558) = test: LTEA_HepaRG_CYP2C8: Life Technologies and Expression Analysis (LTEA) Assay for CYP2C8 using HepaRG (AID 2283483)
In short: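 Differentiated HepaRG cells in serum-free induction medium exposed 48 h in duplicate to 8 half-log concentrations from 100 uM in 0.5% DMSO. CYP2C8 mRNA by qRT-PCR normalized to ACTB, GAPDH, POLR2A; bidirectional fit versus DMSO.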

CYP2C9 (gene 1559) = test: LTEA_HepaRG_CYP2C9: Life Technologies and Expression Analysis (LTEA) Assay for CYP2C9 using HepaRG (AID 2283484)
In short: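 Differentiated human HepaRG cells in serum-free induction medium were exposed 48 h to chemicals in 8-point half-log series from 100 uM (0.5% DMSO), in duplicate. CYP2C9 mRNA was measured by qRT-PCR, normalized to ACTB/GAPDH/POLR2A, with bidirectional fitting versus DMSO.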

CYP2E1 (gene 1571) = test: LTEA_HepaRG_CYP2E1: Life Technologies and Expression Analysis (LTEA) Assay for CYP2E1 using HepaRG (AID 2283485)
In short: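 Human liver line HepaRG, plated 48 h, then serum-free induction medium + chemical x 48 h; 8-pt CRC from 100 uM, half-log, 0.5% DMSO, n=2. Readout: CYP2E1 mRNA qRT-PCR vs ACTB/GAPDH/POLR2A; bidirectional fit vs DMSO.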

CYP4A11 (gene 1579) = test: LTEA_HepaRG_CYP4A11: Life Technologies and Expression Analysis (LTEA) Assay for CYP4A11 using HepaRG (AID 2283486)
In short: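 Differentiated HepaRG cells, 48 h after plating, exposed in duplicate for 48 h to 8 half-log concentrations up to 100 uM in 0.5% DMSO in serum-free induction medium. CYP4A11 mRNA measured by TaqMan qRT-PCR, normalized to ACTB, GAPDH and POLR2A.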

[3] = read-out: Cytochrome P450 3A4 (Homo sapiens) (UniProt P08684); test: LTEA_HepaRG_CYP3A4: Life Technologies and Expression Analysis (LTEA) Assay for CYP3A4 using HepaRG (AID 2283487)
In short: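 HepaRG, 48 h exposure, 8-pt CRC from 100 uM (half-log), 0.5% DMSO, duplicates; serum-free induction medium. Readout: CYP3A4 mRNA, qRT-PCR, ACTB/GAPDH/POLR2A normalization. Bidirectional fit vs DMSO.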

[4] = read-out: DNA damage-inducible transcript 3 (DDIT3), DDIT3 (gene 1649); test: LTEA_HepaRG_DDIT3: Life Technologies and Expression Analysis (LTEA) Assay for DNA damage-inducible transcript 3 (DDIT3) using HepaRG (AID 2283488)
In short: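 HepaRG plated 48 h, switched to serum-free induction medium, dosed 48 h (100 uM top, half-log, 8 pts, 0.5% DMSO, n=2); RNA isolated; DDIT3 by qRT-PCR; bidirectional curve fit vs DMSO.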

[5] = read-out: Pro-epidermal growth factor (Homo sapiens) (UniProt P01133); test: LTEA_HepaRG_EGF: Life Technologies and Expression Analysis (LTEA) Assay for Epidermal growth factor (EGF) using HepaRG (AID 2283489)
In short: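 HepaRG cells (~100,000/well, 48 h pre-culture) exposed in duplicate for 48 h in serum-free induction medium to 8 half-log concentrations up to 100 uM in 0.5% DMSO. EGF mRNA by qRT-PCR, normalized to ACTB/GAPDH/POLR2A; bidirectional fit versus DMSO.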

[6] = read-out: Early growth response protein 1 (EGR1) transcription factor, EGR1 (gene 1958); test: LTEA_HepaRG_EGR1: Life Technologies and Expression Analysis (LTEA) Assay for Early growth response protein 1 (EGR1) transcription factor using HepaRG (AID 2283490)
In short: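 Differentiated HepaRG cells in serum-free induction medium exposed 48 hours, duplicate, to 8 half-log concentrations up to 100 uM in 0.5% DMSO. EGR1 mRNA measured by TaqMan qRT-PCR, normalized to ACTB, GAPDH, POLR2A; bidirectional fit versus DMSO.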

Measured: AC50

Sequence of Cytochrome P450 2C19 (Homo sapiens) (P33261 whole entry, looked up): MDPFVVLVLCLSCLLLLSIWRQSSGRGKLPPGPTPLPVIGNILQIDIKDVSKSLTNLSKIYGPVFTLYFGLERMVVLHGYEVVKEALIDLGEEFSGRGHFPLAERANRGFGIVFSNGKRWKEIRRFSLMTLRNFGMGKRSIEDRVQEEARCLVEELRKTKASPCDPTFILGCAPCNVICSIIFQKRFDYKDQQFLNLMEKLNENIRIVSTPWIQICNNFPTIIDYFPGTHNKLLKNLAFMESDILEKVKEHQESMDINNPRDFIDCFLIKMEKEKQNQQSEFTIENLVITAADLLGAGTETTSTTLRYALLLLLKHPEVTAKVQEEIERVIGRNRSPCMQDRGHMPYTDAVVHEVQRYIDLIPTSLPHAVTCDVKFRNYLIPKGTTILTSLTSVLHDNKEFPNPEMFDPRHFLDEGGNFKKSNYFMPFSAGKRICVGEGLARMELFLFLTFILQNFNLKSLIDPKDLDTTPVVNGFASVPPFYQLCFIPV
Sequence of Cytochrome P450 3A4 (Homo sapiens) (P08684 whole entry, looked up): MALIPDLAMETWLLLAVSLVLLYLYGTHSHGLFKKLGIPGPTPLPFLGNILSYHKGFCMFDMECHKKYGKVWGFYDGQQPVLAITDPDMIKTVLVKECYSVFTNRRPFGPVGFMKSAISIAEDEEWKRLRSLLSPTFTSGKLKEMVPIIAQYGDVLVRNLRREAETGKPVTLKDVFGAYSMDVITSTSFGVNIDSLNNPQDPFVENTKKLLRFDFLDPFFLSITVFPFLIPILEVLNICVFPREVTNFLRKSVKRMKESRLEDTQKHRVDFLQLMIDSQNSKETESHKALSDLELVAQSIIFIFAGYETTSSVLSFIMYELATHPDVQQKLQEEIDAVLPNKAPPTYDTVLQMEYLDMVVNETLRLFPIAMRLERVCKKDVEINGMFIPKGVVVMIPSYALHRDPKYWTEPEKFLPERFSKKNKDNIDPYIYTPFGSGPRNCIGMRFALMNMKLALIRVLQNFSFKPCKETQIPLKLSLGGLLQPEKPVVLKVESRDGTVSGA

COc1ccc2sc(C(=O)Nc3nnn[nH]3)c(OC(C)C)c2c1
inactive: CYP2C8 (gene 1558) | CYP4A11 (gene 1579) | [3]
active: [1] 87.1 µM | [2] 87 µM | CYP2C9 (gene 1559) 50 µM | CYP2E1 (gene 1571) 91.6 µM | [4] 13.2 µM | [5] 22 µM | [6] 74.8 µM

Cc1[nH]cnc1C[C@H]1CCc2c(C)c3ccccc3n2C1=O
inactive: [5]
active: [1] 29 µM | [2] 30.6 µM | CYP2C8 (gene 1558) 22.9 µM | CYP2C9 (gene 1559) 28.7 µM | CYP2E1 (gene 1571) 17.6 µM | CYP4A11 (gene 1579) 13.2 µM | [4] 27.4 µM | [6] 70.2 µM

COC(=O)c1c(Cl)c(Cl)c(C(=O)OC)c(Cl)c1Cl
not listed: CYP2E1 (gene 1571) | [6]
inactive: all other assays above

O=C(OC[C@H]1O[C@@H](OC(=O)c2cc(O)c(O)c(OC(=O)c3cc(O)c(O)c(O)c3)c2)[C@H](OC(=O)c2cc(O)c(O)c(OC(=O)c3cc(O)c(O)c(O)c3)c2)[C@@H](OC(=O)c2cc(O)c(O)c(OC(=O)c3cc(O)c(O)c(O)c3)c2)[C@@H]1OC(=O)c1cc(O)c(O)c(OC(=O)c2cc(O)c(O)c(O)c2)c1)c1cc(O)c(O)c(OC(=O)c2cc(O)c(O)c(O)c2)c1
inactive: [5]
active: [1] 10.2 µM | [2] 15.2 µM | CYP2C8 (gene 1558) 15.2 µM | CYP2C9 (gene 1559) 10.4 µM | CYP4A11 (gene 1579) 10.4 µM | [3] 11.3 µM | [4] 4.58 µM

Cn1c(=O)cc(Oc2ccc(F)cc2F)c2cnc(NCC(C)(C)O)nc21
inactive: CYP2C8 (gene 1558) | CYP2C9 (gene 1559) | [4] | [5]
active: [1] 6.6 µM | [2] 14.6 µM | CYP4A11 (gene 1579) 50 µM | [3] 50 µM

CC[C@H]1OC(=O)[C@H](C)[C@@H](O[C@H]2C[C@@](C)(OC)[C@@H](O)[C@H](C)O2)[C@H](C)[C@@H](O[C@@H]2O[C@H](C)C[C@H](N(C)C)[C@H]2O)[C@](C)(O)C[C@@H](C)C(=O)[C@H](C)[C@@H](O)[C@]1(C)O
active: [1] 5.59 µM | [3] 19.6 µM
not listed: CYP2E1 (gene 1571) | [6]
inactive: all other assays above

Nc1nc2ncc(CNc3ccc(C(=O)N[C@@H](CCC(=O)O)C(=O)O)cc3)nc2c(=O)[nH]1
not listed: CYP2E1 (gene 1571) | [6]
inactive: all other assays above

COCCOc1cc2cc(C(=O)NC3CCN(C(C)C)CC3)n(CC(=O)Nc3ccc(Cl)cn3)c2cn1
inactive: [4] | [5]
active: [1] 70.6 µM | [2] 66.8 µM | CYP2C8 (gene 1558) 61.8 µM | CYP2C9 (gene 1559) 62.2 µM | CYP4A11 (gene 1579) 69.7 µM | [3] 45 µM

CC(C)=CCCC(C)=CC=O
active: [1] 50 µM
not listed: CYP2E1 (gene 1571) | [6]
inactive: all other assays above

Cc1ccc(C)c(O)c1
active: [1] 51.2 µM
not listed: CYP2E1 (gene 1571) | [6]
inactive: all other assays above

COC(=O)CC(=O)OC
active: [1] 1.93 µM | [2] 3.31 µM | [3] 2.53 µM
not listed: CYP2E1 (gene 1571) | [6]
inactive: all other assays above

CCCCC(CC)COC(=O)CCCCCCCCC(=O)OCC(CC)CCCC (stereo not drawn)
inactive: all assays above

CN(C)c1ccc(Cc2ccc(N(C)C)cc2)cc1
inactive: [4] | [5] | [6]
active: [1] 1.6 µM | [2] 12.5 µM | CYP2C8 (gene 1558) 90.6 µM | CYP2C9 (gene 1559) 90.8 µM | CYP2E1 (gene 1571) 50 µM | CYP4A11 (gene 1579) 89 µM | [3] 2.5 µM

C=CCCCCCCCCC(=O)O
not listed: CYP2E1 (gene 1571) | [6]
inactive: all other assays above

Cc1ccc(S(=O)(=O)O)cc1C
not listed: CYP2E1 (gene 1571) | [6]
inactive: all other assays above

CCCCCCCCCCCCc1ccccc1
not listed: CYP2E1 (gene 1571) | [6]
inactive: all other assays above

CC(C)CCO
not listed: [5]
inactive: all other assays above

Cc1ccc(N)cc1O
not listed: CYP2E1 (gene 1571)
inactive: all other assays above

CCC(C)(C)C(=O)O[C@H]1C[C@@H](C)C=C2C=C[C@H](C)[C@H](CC[C@@H]3C[C@@H](O)CC(=O)O3)[C@H]21
inactive: [4] | [5]

CC(C)=CCC/C(C)=C/CO
inactive: [4] | [5]

Cn1cnc([N+](=O)[O-])c1Sc1ncnc2nc[nH]c12
inactive: [5]
active: [1] 5.23 µM | CYP2C8 (gene 1558) 7.61 µM | CYP2C9 (gene 1559) 9.87 µM | CYP2E1 (gene 1571) 1.45 µM | CYP4A11 (gene 1579) 0.324 µM | [4] 9.59 µM | [6] 13 µM

COc1cccc(-c2ccc(/C=C\CN3CCCCCC3)cc2Cl)c1
inactive: [5]
active: [1] 77.3 µM | [2] 74.9 µM | CYP2C8 (gene 1558) 74.1 µM | CYP2C9 (gene 1559) 70.8 µM | CYP4A11 (gene 1579) 85.4 µM | [3] 76.3 µM | [4] 79.4 µM | [6] 72.7 µM

O=C(O)c1cccc(Oc2ccccc2)c1
active: [1] 34.7 µM | [2] 31.2 µM | CYP4A11 (gene 1579) 38.9 µM
not listed: CYP2E1 (gene 1571)
inactive: all other assays above
